This is an account of results in PubChem BioAssay (NCATS).

Inconclusive results are not listed. Unmarked numbers belong to inactive results. Calls of active or inactive are those of the source. The call rests on the fitted dose curve; in most records, active means well fitted curve in the direction sought with a large enough effect; inconclusive means small, poorly fitted or top-dose-only effect, or another doubt; inactive means no such curve, though single readings can be large; an effect the other way counts as inactive or inconclusive.

One assay deals with MCC-13. Kind of assay: qHTS assay to identify novel small-molecules to repurpose for Merkel cell carcinoma treatment (AID 1296009). Further: nearly all actives have a fitted effect of over 60% in size. Further: potency means the concentration at half of the fitted maximal effect. Particulars: MCC and control cell lines, CellTiter-Glo viability, 72 h; series mostly up to 46 µM. The gist of the method:
(§1)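 Cells were treated for 72 hr at 37 degree celsius with compounds in 8- or 11-point dose response. Viability was read by CellTiter-Glo luminescence, normalized to no-cell (cytotoxicity) and DMSO controls.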
On the technique in general: In qHTS, concentration-response curves come from the screen itself.

A further assay relates to MCC-26. The description is as above. The following applies: MCC and control cell lines, CellTiter-Glo viability, 72 h; series mostly up to 46 µM. The gist of the method: as §1
On the technique in general: ATP-based viability assays read luminescence as a measure of living cells.

The test system of the next assay is MKL-1. Described as above. The following applies: MCC and control cell lines, CellTiter-Glo viability, 72 h; series mostly up to 46 µM. The gist of the method: as §1
Another assay deals with MKL-2. Described as above. The following applies: MCC and control cell lines, CellTiter-Glo viability, 72 h; series mostly up to 46 µM. In outline:
as §1

The test system of a further assay is UISO. Described as above. Particulars: MCC and control cell lines, CellTiter-Glo viability, 72 h; series mostly up to 46 µM. The gist of the method:
as §1

The subject of the next assay is C33A. In words: Primary qHTS to identify gynecologic anti-cancer compounds using libraries of approved drugs and bioactive compounds (AID 1345084). Further: nearly all actives have a fitted effect of over 55% in size. The following applies: Gynecologic cancer cell panel viability, ATPlite luminescence, 48 h; series mostly up to 57.5 µM. In outline: (§2)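 48 h compound exposure at 37 C, 5% CO2; five-point qHTS. ATPlite luminescence readout of cell ATP.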

A further assay concerns CAOV3. Described as above. The following applies: Gynecologic cancer cell panel viability, ATPlite luminescence, 48 h; series mostly up to 57.5 µM. In outline:
as §2

For another assay, the system named is CASKI. The assay is described as above. Particulars: Gynecologic cancer cell panel viability, ATPlite luminescence, 48 h; series mostly up to 57.5 µM. The gist of the method:
as §2

A further assay relates to Es-2. The description is as above. Particulars: Gynecologic cancer cell panel viability, ATPlite luminescence, 48 h; series mostly up to 57.5 µM. The gist of the method: as §2
Another assay has as its system HeLa. Described as above. The following applies: Gynecologic cancer cell panel viability, ATPlite luminescence, 48 h; series mostly up to 57.5 µM. In outline:
as §2

The subject of another assay is Hek293T. Described as above. Particulars: Gynecologic cancer cell panel viability, ATPlite luminescence, 48 h, control line for the selectivity index; series mostly up to 57.5 µM. The gist of the method: as §2
Another assay concerns JEG-3. The assay is described as above. Particulars: Gynecologic cancer cell panel viability, ATPlite luminescence, 48 h; series mostly up to 57.5 µM. The gist of the method:
as §2

For a further assay, the system named is OV90. The assay is described as above. The following applies: Gynecologic cancer cell panel viability, ATPlite luminescence, 48 h; series mostly up to 57.5 µM. In outline:
as §2

A further assay deals with PA-1. The assay is described as above. Particulars: Gynecologic cancer cell panel viability, ATPlite luminescence, 48 h; series mostly up to 57.5 µM. In outline: as §2
The test system of another assay is SKOV3. The description is as above. Particulars: Gynecologic cancer cell panel viability, ATPlite luminescence, 48 h; series mostly up to 57.5 µM. The gist of the method:
as §2

The next assay has as its system Tov-21-G. The assay is described as above. The following applies: Gynecologic cancer cell panel viability, ATPlite luminescence, 48 h; series mostly up to 57.5 µM. In outline: as §2
The subject of the next assay is Tov112D. Described as above. The following applies: Gynecologic cancer cell panel viability, ATPlite luminescence, 48 h; series mostly up to 57.5 µM. The gist of the method: as §2
Assay [1] is described as follows: Drug repurposing screens with cells derived from glioblastoma tumor samples (AID 1345199). Further: nearly all actives have a fitted effect of over 40% in size. Further: potency means the concentration at half of the fitted maximal effect. Particulars: GBM patient neurospheres viability, ATP luminescence, 48 h. The gist of the method:
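Four patient lines of CD133+ GBM neurospheres were screened at several concentrations; hits were retested in those lines plus three slower-growing GBM lines, using 48-hour treatment and ATP-based viability.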

The subject of a further assay is WaGa. Kind of assay: qHTS assay to identify novel small-molecules to repurpose for Merkel cell carcinoma treatment (AID 1296009). Further: nearly all actives have a fitted effect of over 60% in size. Further: potency means the concentration at half of the fitted maximal effect. Particulars: MCC and control cell lines, CellTiter-Glo viability, 72 h; series mostly up to 46 µM. In outline: as §1
[2] abbreviates: at 45.9 µM (top of the series), tumour line B.
Setting [3] is: at 45.9 µM (top of the series), tumour line D.
The mark [4] stands for this setting: at 46.1 µM (top of the series), tumour line C.
On the % scale 0 is the no-effect control and ±100 the full control effect.

On to `Cc1nnc(SCC2=C(C(=O)O)N3C(=O)[C@@H](NC(=O)Cn4cnnn4)[C@H]3SC2)s1`, for which the Potency result in the assay with MCC-13, in the assay on MCC-26, in the assay on MKL-1, in the assay with UISO, in the assay with C33A and in the assay with CAOV3 was “inactive” throughout. Besides, the Potency entry in the assay on CASKI, with Es-2, in the assay with HeLa, in the assay on Hek293T, with JEG-3 and with OV90 was “inactive” each time. In addition, the Potency entry in the assay with PA-1, with SKOV3, in the assay with Tov-21-G and with Tov112D was “inactive” each time. In addition, the Potency in the assay on MKL-2 is 13.3 µM (active). Besides, the figures for the activity, negative = cell killing in assay [1] (setting [2]), in assay [1] (setting [3]) and in [1] (setting [4]) were -10.7%, -8.75% and -9.01%, respectively.

With `CCCOc1ccccc1-c1nc2n[nH]nc2c(=O)[nH]1`, the Potency entry in the assay on MCC-13, in the assay on MCC-26, in the assay with MKL-1, with MKL-2, in the assay on UISO and in the assay on WaGa was “inactive” each time. The Potency result in the assay on C33A, with CAOV3, in the assay with CASKI, with Es-2, in the assay on Hek293T and in the assay with JEG-3 was “inactive” each time. Besides, the Potency result in the assay on OV90, with PA-1, in the assay with SKOV3, in the assay on Tov-21-G and in the assay on Tov112D was “inactive” throughout. The activity, negative = cell killing in assay [1] (setting [2]) is -4.45%; in assay [1] (setting [3]), -8.24%; in assay [1] (at 46 µM (top of the series), tumour line A), -28%; in [1] (setting [4]) it was -19%.

In the case of `CCCNC(C)C(=O)Nc1ccccc1C` (centres undefined), the Potency result in the assay on MCC-13, in the assay on MCC-26, in the assay with MKL-1, in the assay with MKL-2, with UISO and in the assay on WaGa was “inactive” each time. The Potency result in the assay on C33A, with CAOV3, in the assay on CASKI, with Es-2, in the assay on Hek293T and with JEG-3 was “inactive” throughout. In addition, the Potency result in the assay on OV90, in the assay on PA-1, in the assay with SKOV3, in the assay on Tov-21-G and with Tov112D was “inactive” throughout. For the same molecule, the activity, negative = cell killing was -20% in assay [1] (setting [2]), -8.5% in assay [1] (setting [3]) and -15.8% in assay [1] (setting [4]).

Regarding `C[N+](C)(C)CCOC(N)=O`, the Potency result in the assay on MCC-13, in the assay on MCC-26, in the assay with MKL-1, with MKL-2, with UISO and in the assay on WaGa was “inactive” each time. Also, the Potency entry in the assay on C33A, in the assay on CASKI, in the assay on Es-2, in the assay on Hek293T, in the assay on JEG-3 and in the assay with OV90 was “inactive” throughout. Besides, the Potency result with PA-1, in the assay with SKOV3, with Tov-21-G and in the assay on Tov112D was “inactive” in each case. Further, the values for the activity, negative = cell killing in [1] (setting [2]), in [1] (setting [3]) and in [1] (setting [4]) were -5.35%, -11.4% and -0.881%, respectively.

Take `NC1=NCC2c3ccccc3Cc3ccccc3N12` (centres undefined): the Potency entry in the assay with MCC-13, with MCC-26, in the assay with MKL-1, with MKL-2, in the assay on UISO and in the assay on WaGa was “inactive” throughout. The Potency entry in the assay with C33A, with CAOV3, in the assay with CASKI, in the assay on Es-2, with HeLa and in the assay on Hek293T was “inactive” throughout. The Potency entry in the assay on JEG-3, with PA-1, in the assay with SKOV3 and with Tov-21-G was “inactive” throughout. In addition, in assay [1] (setting [2]), the activity, negative = cell killing is -23.2%. Besides, the Potency in assay [1] (tumour line A) is 12.6 µM (active).

Take `CCO/C([O-])=N/c1c[n+](N2CCOCC2)no1`: the Potency result with MCC-13, in the assay with MCC-26, with MKL-1, in the assay on MKL-2, in the assay with UISO and with WaGa was “inactive” in each case. The Potency entry in the assay on C33A, in the assay with CAOV3, with CASKI, in the assay with Es-2, with Hek293T and in the assay with JEG-3 was “inactive” in each case. Moreover, the Potency entry in the assay with OV90, in the assay with PA-1, in the assay with SKOV3, in the assay with Tov-21-G and with Tov112D was “inactive” each time. Moreover, the activity, negative = cell killing in [1] (at 20 µM (top of the series), tumour line C) was -6.76%; in [1] (at 21.2 µM (top of the series), tumour line B), -3.07%; in assay [1] (at 21.2 µM (top of the series), tumour line D), -1.62%; in [1] (at 21.3 µM (top of the series), tumour line A), -22.7%.
